Source: PubChem BioAssay (NCATS)
Results filed as inconclusive are left out. Unmarked numbers belong to inactive results. The source made the active and inactive calls. Calls follow the shape of the dose curve; as a rule, active = well fitted cell-killing curve with a large enough effect; inconclusive = small, poorly fitted or top-dose-only effect, or effect the other way; inactive = no such curve, though single readings can be large or run the other way.
Potency is read from the fitted curve at half-maximal effect.

Assay: Viability qHTS for spleen associated tyrosine kinase inhibitor (SYKi) naive MV4-11 cells (AID 1963823); also: nearly all actives have a fitted effect of over 40% in size
Conditions: MV4-11 AML viability, CellTiter-Glo luminescence, 72 h; series mostly up to 45 µM; viability (% of control): at the top concentration
In short: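 Compounds were dispensed acoustically onto plates, MV4-11 cells (SYKi-naive) added at 500 per well, and plates incubated 72 hr at 37 C. CellTiter-Glo was added and luminescence measured after 10 min.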
In the case of `COc1cc2c(cc1OC)/C(=C/c1ccc(O)cc1)C(=O)N2`, the Potency was 8.2 µM (active).
With `Cc1cc2c(F)c(Oc3ncnn4cc(OCC(C)OC(=O)C(C)N)c(C)c34)ccc2[nH]1` (stereo not drawn) the Potency was 10.3 µM (active).
With `Clc1ccc2c(c1)N=C(N1CCNCC1)c1ccccc1N2` the Potency was 20.6 µM (active).
For `CC[C@H](CO)Nc1nc(Nc2cccc(-c3ccccn3)c2)c2ncn(C(C)C)c2n1`, the Potency was 2.59 µM (active).
For `COc1cc(C(CO)CO[C@@H]2O[C@H](CO)[C@@H](O)[C@H](O)[C@H]2O)ccc1O` (stereo partly drawn), the “viability (% of control)” value was 87.6%.
In the case of `COc1ccc(CCc2nc3cc(-c4c(C)noc4C)ccc3n2CC(C)N2CCOCC2)cc1Cl` (stereo not drawn), the Potency was 4.11 µM (active).
For `CC12CC(c3ccoc3)OC(=O)C1CCC1(C)C2CCC(O)C1(C)O` (stereo not drawn), the “viability (% of control)” value was 66.1%.
For `CC(=O)c1c(O)cc2cccc3c2c1CC(C)(O)O3` (stereo not drawn), the “viability (% of control)” value was 49.3%.
With `Cc1cc2c(c(=O)o1)C=C1CC[C@H]([C@H](C)Cn3cnc(=N)c4[nH]cnc43)C[C@@H]1O2` the “viability (% of control)” value was 93.4%.
In the case of `COc1ccc(/C=C/C(=O)O[C@H]2[C@H](O[C@H]3[C@@H]4C=CO[C@@H](O[C@@H]5O[C@H](CO)[C@@H](O)[C@H](O)[C@H]5O)[C@@H]4[C@@]4(CO)O[C@@H]34)O[C@@H](C)[C@H](O)[C@H]2OC(C)=O)cc1`, the “viability (% of control)” value was 64.3% [at 17.3 µM].
For `CC(C)Oc1ccc(-c2nc(-c3cccc4c3CCC4NCCC(=O)O)no2)cc1C#N` (stereo not drawn), the “viability (% of control)” value was 73%.
With `CN1C(=O)c2ccccc2NC(=O)[C@]12O[C@@H]2c1cccc(O)c1` the “viability (% of control)” value was 72.5%.
With `CC(C)C(C(=O)N(C)C(C)C(N)=O)N(C)C(=O)C1CCCN1C(=O)/C=C/C=C/C(O)C(C)O` (stereo not drawn) the “viability (% of control)” value was 79% [at 17.3 µM].
In the case of `C[C@@]12C[C@]3(O)O[C@H](O1)[C@]1(COC(=O)c4ccccc4)[C@H]3C[C@@]12O[C@@H]1O[C@H](COC(=O)c2ccccc2)[C@@H](O)[C@H](O)[C@H]1O`, the “viability (% of control)” value was 57.5% [at 17.3 µM].
With `COC(=O)C1=C[C@@H](O)[C@@H](O)[C@H](O[C@@H]2O[C@H](CO)[C@@H](O)[C@H](O)[C@H]2OC(=O)/C=C/c2ccccc2)C1` the “viability (% of control)” value was 78.7% [at 17.3 µM].
In the case of `CC(=O)Oc1ccc(C2(c3ccc(OC(C)=O)cc3)Oc3ccccc3NC2=O)cc1`, the Potency was 5.8 µM (active).
For `C=C1[C@@H]2CC[C@@]3(C)[C@H](c4ccoc4)OC(=O)C[C@]13O[C@H]1CC(=O)C(C)(C)[C@H](CC(=O)OC)[C@]12C`, the “viability (% of control)” value was 72.2% [at 17.3 µM].
For `C=C1C(=O)OC2/C=C(\C)CC/C=C(\C=O)C(OC)C(OC(=O)C(C)CC)C12` (stereo not drawn), the Potency was 3.21 µM (active).
With `COc1ccc2c(c1)CN(C(=O)CCN1CCC(Cc3ccccc3)CC1)CCS2` the Potency was 8.93 µM (active).
For `CN(CCCNC(=O)c1ccc2nc3c(c(Cl)c2c1)CCCC3)Cc1ccccc1`, the Potency was 5.8 µM (active).
For `COc1cc(-c2ncn(/C=C\C(=O)OC(C)C)n2)cc(C(F)(F)F)c1`, the Potency was 0.103 µM (active).
With `CC(C)[C@@H](C)/C=C/[C@@H](C)[C@H]1CC[C@H]2C3=CC=C4C[C@@H](O)CC[C@]4(C)C3=CC[C@]12C` the Potency was 16.4 µM (active).
In the case of `CC(C)c1cc(C(=O)N2CC[C@@H](NC(=O)C3CC3)C2)n[nH]1`, the “viability (% of control)” value was 39.9%.
In the case of `CC(O)C(O)/C=C/C=C/C(=O)O[C@@H]1C=C2COC(=O)[C@]2(O)[C@@]2(C)CCCC(C)(C)C12` (stereo partly drawn), the “viability (% of control)” value was 59.6% [at 17.3 µM].
With `CC1OC(OCC2OC(OC3CCC4(C)C(CCC5(C)C4CC=C4C6CC(C)(C)CCC6(C(=O)OC6OC(CO)C(O)C(O)C6O)CCC45C)C3(C)CO)C(O)C(O)C2O)C(O)C(O)C1O` (stereo not drawn) the viability (% of control) was 79.6% [at 9.25 µM].
In the case of `O=C1NC2CCCCN2C12CCN(CCCN1c3ccccc3CCc3ccc(Cl)cc31)CC2` (stereo not drawn), the Potency was 10.3 µM (active).
In the case of `Cn1cnc2c(NCc3ccccc3)nc(NCCO)nc21`, the “viability (% of control)” value was 97.2%.
With `C[C@@H]1O[C@@H](O[C@H]2[C@H](OC(C#N)c3ccc(O)cc3)O[C@H](CO)[C@@H](O)[C@@H]2O)[C@H](O)[C@H](O)[C@H]1O` (stereo partly drawn) the “viability (% of control)” value was 87.8% [at 17.3 µM].

Assay: Viability qHTS for spleen associated tyrosine kinase inhibitor (SYKi) drug resistant MV4-11 cells (AID 1963824); also: nearly all actives have a fitted effect of over 35% in size
Conditions: SYKi-resistant MV4-11 viability, CellTiter-Glo, 72 h; series mostly up to 45 µM; viability, % of control: at the top concentration
In short: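 SYK inhibitor-resistant MV4-11 AML cells, 500 per well, added to predispensed compounds and incubated 72 hr at 37 C, 5% CO2. Viability measured by CellTiter-Glo luminescence after 10 min at room temperature.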
In the case of `CC1=C(C)C(=O)OC(C(C)C2CCC3C4CC=C5CC(OC6OC(COC7OC(CO)C(O)C(O)C7O)C(O)C(O)C6O)CC(O)C5(C)C4CCC23C)C1` (stereo not drawn), the “viability, % of control” value was 65.7% [at 17.3 µM].
In the case of `O=C(c1c(F)ccc(NS(=O)(=O)N2CC[C@@H](F)C2)c1F)c1c[nH]c2ncc(-c3cnc(C4CC4)nc3)cc12`, the Potency was 8.2 µM (active).
For `COC12CC3C(C(C)C1=CC(=O)O2)C(O)C(OC(C)=O)C1C(C)(C)C(OC(C)=O)CCC31C` (stereo not drawn), the “viability, % of control” value was 102% [at 17.3 µM].
For `COC(=O)C1=COC(O[C@@H]2O[C@H](COC(=O)/C=C/c3ccc(O)cc3)[C@@H](O)[C@H](O)[C@H]2O)C2C(CO)=CCC12` (stereo partly drawn), the “viability, % of control” value was 97.5% [at 17.3 µM].
In the case of `CC(C)C(C)C(O)C1CC23CC(=O)C4(O)C(=C2CCC3C1C)C=CC1(O)CC(O)CCC14C` (stereo not drawn), the Potency was 7.09 µM (active).
In the case of `COC(=O)C1=CO[C@@H](O[C@@H]2O[C@H](CO)[C@@H](O)[C@H](O)[C@H]2O)[C@H]2[C@@H]1[C@H](O)[C@H](O)[C@]2(C)O`, the “viability, % of control” value was 88.7% [at 17.3 µM].
With `COc1cc(C[C@H]2COC(=O)[C@@H]2Cc2ccc(O)c(OC)c2)ccc1O` the “viability, % of control” value was 82%.
In the case of `O=C(Nc1nc2ccc([N+](=O)[O-])cc2s1)C1CCCCC1`, the Potency was 18.4 µM (active).
In the case of `Oc1ccc2c(c1)OCC1(O)Cc3cc(O)c(O)cc3C21` (stereo not drawn), the Potency was 3.66 µM (active).
With `O=C(O)CCc1cc2ccoc2cc1O[C@@H]1O[C@H](CO)[C@@H](O)[C@H](O)[C@H]1O` the “viability, % of control” value was 88.4%.
With `C=C[C@H]1[C@H](O[C@@H]2O[C@H](CO)[C@@H](O)[C@H](O)[C@H]2O)OC=C(C(=O)OC)[C@H]1CC=O` the “viability, % of control” value was 103%.
With `C=C(C(=O)O)C1CCC(C)C2CCC(=O)OC2(C)C1` (stereo not drawn) the Potency was 20.6 µM (active).
With `COc1cc2c(cc1OC)/C(=C/c1ccc(O)cc1)C(=O)N2` the Potency was 18.4 µM (active).
With `Cc1cc2c(F)c(Oc3ncnn4cc(OCC(C)OC(=O)C(C)N)c(C)c34)ccc2[nH]1` (stereo not drawn) the Potency was 8.2 µM (active).
In the case of `Clc1ccc2c(c1)N=C(N1CCNCC1)c1ccccc1N2`, the Potency was 20.6 µM (active).
With `CC[C@H](CO)Nc1nc(Nc2cccc(-c3ccccn3)c2)c2ncn(C(C)C)c2n1` the Potency was 5.17 µM (active).
In the case of `COc1cc(C(CO)CO[C@@H]2O[C@H](CO)[C@@H](O)[C@H](O)[C@H]2O)ccc1O` (stereo partly drawn), the “viability, % of control” value was 94.7%.
With `COc1ccc(CCc2nc3cc(-c4c(C)noc4C)ccc3n2CC(C)N2CCOCC2)cc1Cl` (stereo not drawn) the Potency was 5.17 µM (active).
In the case of `CC12CC(c3ccoc3)OC(=O)C1CCC1(C)C2CCC(O)C1(C)O` (stereo not drawn), the “viability, % of control” value was 74.1%.
For `CC(=O)c1c(O)cc2cccc3c2c1CC(C)(O)O3` (stereo not drawn), the “viability, % of control” value was 62%.
In the case of `Cc1cc2c(c(=O)o1)C=C1CC[C@H]([C@H](C)Cn3cnc(=N)c4[nH]cnc43)C[C@@H]1O2`, the “viability, % of control” value was 80.9%.
With `COc1ccc(/C=C/C(=O)O[C@H]2[C@H](O[C@H]3[C@@H]4C=CO[C@@H](O[C@@H]5O[C@H](CO)[C@@H](O)[C@H](O)[C@H]5O)[C@@H]4[C@@]4(CO)O[C@@H]34)O[C@@H](C)[C@H](O)[C@H]2OC(C)=O)cc1` the “viability, % of control” value was 70.8% [at 17.3 µM].
For `CC(C)Oc1ccc(-c2nc(-c3cccc4c3CCC4NCCC(=O)O)no2)cc1C#N` (stereo not drawn), the “viability, % of control” value was 75.8%.
For `CN1C(=O)c2ccccc2NC(=O)[C@]12O[C@@H]2c1cccc(O)c1`, the “viability, % of control” value was 81.8%.
In the case of `CC(C)C(C(=O)N(C)C(C)C(N)=O)N(C)C(=O)C1CCCN1C(=O)/C=C/C=C/C(O)C(C)O` (stereo not drawn), the “viability, % of control” value was 93.3% [at 17.3 µM].
For `C[C@@]12C[C@]3(O)O[C@H](O1)[C@]1(COC(=O)c4ccccc4)[C@H]3C[C@@]12O[C@@H]1O[C@H](COC(=O)c2ccccc2)[C@@H](O)[C@H](O)[C@H]1O`, the “viability, % of control” value was 77% [at 17.3 µM].
For `COC(=O)C1=C[C@@H](O)[C@@H](O)[C@H](O[C@@H]2O[C@H](CO)[C@@H](O)[C@H](O)[C@H]2OC(=O)/C=C/c2ccccc2)C1`, the “viability, % of control” value was 90.2% [at 17.3 µM].
In the case of `CC(=O)Oc1ccc(C2(c3ccc(OC(C)=O)cc3)Oc3ccccc3NC2=O)cc1`, the Potency was 2.99 µM (active).
With `C=C1[C@@H]2CC[C@@]3(C)[C@H](c4ccoc4)OC(=O)C[C@]13O[C@H]1CC(=O)C(C)(C)[C@H](CC(=O)OC)[C@]12C` the “viability, % of control” value was 73.6% [at 17.3 µM].
With `C=C1C(=O)OC2/C=C(\C)CC/C=C(\C=O)C(OC)C(OC(=O)C(C)CC)C12` (stereo not drawn) the Potency was 2.02 µM (active).
With `COc1ccc2c(c1)CN(C(=O)CCN1CCC(Cc3ccccc3)CC1)CCS2` the Potency was 8.93 µM (active).
For `CN(CCCNC(=O)c1ccc2nc3c(c(Cl)c2c1)CCCC3)Cc1ccccc1`, the Potency was 8.2 µM (active).
With `COc1cc(-c2ncn(/C=C\C(=O)OC(C)C)n2)cc(C(F)(F)F)c1` the Potency was 0.164 µM (active).
In the case of `CC(C)[C@@H](C)/C=C/[C@@H](C)[C@H]1CC[C@H]2C3=CC=C4C[C@@H](O)CC[C@]4(C)C3=CC[C@]12C`, the Potency was 11.6 µM (active).
With `CC(C)c1cc(C(=O)N2CC[C@@H](NC(=O)C3CC3)C2)n[nH]1` the “viability, % of control” value was 54.6%.
With `CC(O)C(O)/C=C/C=C/C(=O)O[C@@H]1C=C2COC(=O)[C@]2(O)[C@@]2(C)CCCC(C)(C)C12` (stereo partly drawn) the “viability, % of control” value was 73% [at 17.3 µM].
With `CC1OC(OCC2OC(OC3CCC4(C)C(CCC5(C)C4CC=C4C6CC(C)(C)CCC6(C(=O)OC6OC(CO)C(O)C(O)C6O)CCC45C)C3(C)CO)C(O)C(O)C2O)C(O)C(O)C1O` (stereo not drawn) the viability, % of control was 96.2% [at 9.25 µM].
In the case of `O=C1NC2CCCCN2C12CCN(CCCN1c3ccccc3CCc3ccc(Cl)cc31)CC2` (stereo not drawn), the Potency was 4.61 µM (active).
In the case of `Cn1cnc2c(NCc3ccccc3)nc(NCCO)nc21`, the “viability, % of control” value was 86.6%.
In the case of `C[C@@H]1O[C@@H](O[C@H]2[C@H](OC(C#N)c3ccc(O)cc3)O[C@H](CO)[C@@H](O)[C@@H]2O)[C@H](O)[C@H](O)[C@H]1O` (stereo partly drawn), the “viability, % of control” value was 85.1% [at 17.3 µM].
